PubChem BioAssay
Values joined by “and” are separate entries in the source; they are usually repeats but may differ in a detail not shown here. Equal values may be shown once. More than one record can exist for a structure, and the calls need not agree. Active and inactive are the calls of the source.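 How the source made its calls, unless noted: active means inhibition at or above 50% relative to wild type and mutant plate controls; inactive means inhibition below 50%.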

Columns and labels:
[1] = inhibitors of TNFa-induced NFkB p65 translocation, primary screen, imaging, HUVEC, MLSMR starter and 10KST1 sets (AID 438;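 active means inhibition above 20% together with a positive visual image hit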;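 further: compound added about 3h40 before a 20 min TNFalpha stimulation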;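 on inhibition: signal is the nuclear over cytoplasmic p65 intensity ratio per well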); conditions: HUVEC TNFa-induced p65 nuclear translocation; cell count: measured here: nuclei count (cytotoxicity indicator), at 2.08 µM; inhibition: at 2 µM, stronger effect = higher value, 0% TNFa-plus-vehicle, 100% no-TNFa wells
[2] = reduction of polyQ htt aggregates in cells – imaging, exon1htt(103Q)mCFP cells, high-content imaging, primary screen (AID 483;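 active means visual image review flags a hit and inhibition of aggregation exceeds 20%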;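 further: compound exposure lasted 3 days before fixation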;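 on nuclei count: percent of the per-plate median nuclei count of sample wells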); conditions: exon1htt(103Q)mCFP cell line, aggregate imaging, at 2 µM; inhibition of aggregation: stronger effect = higher value; nuclei count: measured here: cell count, toxicity
[3] = endothelial E-selectin expression blockers – imaging, HUVEC, immunofluorescence, MLSMR starter and 10KST1 sets, primary screen (AID 487;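 active means visually confirmed hit in the image check and inhibition above 20%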;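 on inhibition: signal is fraction of cell area covered by stained E-selectin grains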;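 on nuclei count: 100% = median nuclei count of all wells on the same plate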); conditions: HUVEC TNFalpha-induced E-selectin immunofluorescence imaging, at 2 µM; inhibition: stronger effect = higher value; nuclei count: measured here: cell number, toxicity
[4] = Primary imaging screen for DUSP6 inhibitors that restore phospho-Erk in transfected HeLa cells, chemical complementation (AID 609;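 active means compounds giving at least 50% inhibition in the cell-based MKP-3 phosphatase rescue imaging test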;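 on inhibition: phospho-Erk level distribution per well compared with pooled transfected vehicle control wells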); conditions: HeLa MKP-3 transfected, phospho-Erk imaging KS statistic, at 10 µM, cells stimulated with TPA for 15 min
[5] = molecular target: Dual specificity protein phosphatase 6 (Homo sapiens) (UniProt Q16828); assay: as above; conditions: HeLa MKP-3 transfected, phospho-Erk imaging KS statistic; at 10 µM; stronger effect = higher value; cells stimulated with TPA for 15 min
[6] = molecular target: Voltage-gated potassium channel subunit beta-2 (Rattus norvegicus) (UniProt P62483); assay: inhibitors of rat Kvbeta2 reductase activity – biochemical, NADPH fluorescence, primary screen (AID 622;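 active means fluorescence slope higher than the sample average by over 3 SD, cut at about -0.22 in these data, passing the limit was not always enough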;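 further: slope of raw intensity against log time taken from 70 to 1610 s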); conditions: recombinant KvBeta, 4-cyanobenzaldehyde reduction, at 10 µM, stronger effect = higher value
[7] = molecular target: Voltage-gated potassium channel subunit beta-2 (Rattus norvegicus) (UniProt P62483); assay: enhancers of rat Kvbeta2 NADPH turnover – biochemical, NADPH fluorescence, primary screen (AID 623;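 active means NADPH fluorescence slope more negative than the mean of all samples by about 3 SD, 99.7% confidence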;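 further: fluorescence intensity change per second fitted from 20 to 320 s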); conditions: Recombinant KvBeta, NADPH fluorescence decrease slope, 10 min; at 10 µM; stronger effect = lower value
[8] = molecular target: Alpha-2C adrenergic receptor (Homo sapiens) (UniProt P18825); assay: compounds altering alpha2C-coupled GIRK flux – cell-based, HEK293 alpha2C/GIRK1/2, thallium flux, primary screen (AID 624;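 active means fluorescence slope after compound addition differing from the mean of all screened samples at 99.7% confidence, in either direction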;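 further: slope of fluorescence ratio to pre-addition baseline per second over 15 to 24 s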); conditions: thallium flux BTC fluorescence, at 10 µM, actives lie on both sides
[9] = inhibitors of larval lipid processing in zebrafish, primary screen, whole organism, PED6 fluorescence, gall bladder and intestine (AID 686;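 active means a full or partial loss of lipid-probe fluorescence in the fish gall bladder, intestine or both, judged by eye; inactive means no fluorescence loss, or compound toxic to the fish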;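 further: larvae 5 to 7 days old with five fish per well; signal comes from phospholipase A2 cleavage of quenched PED6 carried via bile; overnight exposure to compound and PED6 before scoring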); conditions: Zebrafish larvae PED6 lipid processing, fluorescence scoring; screened at 20 µM (by protocol)
[10] = loss of swimming-algae plug formation – whole organism, Chlamydomonas reinhardtii, WT vs cilia-less mutant, absorbance, 96-well, primary screen (AID 463189); conditions: Chlamydomonas reinhardtii gravitaxis, OD600 absorbance, 2 days; at 10 µM; stronger effect = higher value;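 further: 0% = wild type cc124 cells in DMSO and 100% = ciliumless bld1 mutant cells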
[11] = blockers of RIG-like receptor reporter activation – cell-based, Sendai virus stimulus, luciferase, 10K MLSCN set, TLR/RLR signaling modifier project, primary screen (AID 602276;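 active means inhibition at or above 50% at 10 µM; inactive means inhibition below 50%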;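 further: firefly luciferase from ISG56 promoter only with Renilla not read in this screen; 0% = Sendai virus plus DMSO and 100% = medium plus DMSO without virus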); conditions: HEK293 RL24 IRF3 luciferase reporter, at 10 µM, stronger effect = higher value
[12] = TLR3 IRF3 reporter activation blockers – cell-based, poly I:C stimulus, luciferase, 10K MLSCN set, primary screen (AID 602277;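 active means inhibition of the reporter signal at or above 50%; inactive means inhibition below 50%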); conditions: HEK293-TLR3 RL24 IRF3 luciferase reporter, at 10 µM, stronger effect = higher value
[13] = measured here: cell density z-score
[14] = measured here: nuclear c-Myc green intensity z-score
[15] = measured here: nuclear pErk red intensity z-score, stronger effect = higher value

Dual specificity protein phosphatase 6 (Homo sapiens), sequence (Q16828 whole entry, looked up): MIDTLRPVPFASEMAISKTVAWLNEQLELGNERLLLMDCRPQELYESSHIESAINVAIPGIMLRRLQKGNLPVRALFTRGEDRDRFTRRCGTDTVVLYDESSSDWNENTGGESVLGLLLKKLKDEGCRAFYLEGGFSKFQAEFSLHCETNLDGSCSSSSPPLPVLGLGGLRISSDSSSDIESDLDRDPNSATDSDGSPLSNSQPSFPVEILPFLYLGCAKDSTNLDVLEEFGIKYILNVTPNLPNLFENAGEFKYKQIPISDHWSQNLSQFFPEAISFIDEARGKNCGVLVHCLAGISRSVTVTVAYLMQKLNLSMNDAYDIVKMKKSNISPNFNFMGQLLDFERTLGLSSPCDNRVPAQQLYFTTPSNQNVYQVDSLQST
Voltage-gated potassium channel subunit beta-2 (Rattus norvegicus), sequence (P62483 whole entry, looked up): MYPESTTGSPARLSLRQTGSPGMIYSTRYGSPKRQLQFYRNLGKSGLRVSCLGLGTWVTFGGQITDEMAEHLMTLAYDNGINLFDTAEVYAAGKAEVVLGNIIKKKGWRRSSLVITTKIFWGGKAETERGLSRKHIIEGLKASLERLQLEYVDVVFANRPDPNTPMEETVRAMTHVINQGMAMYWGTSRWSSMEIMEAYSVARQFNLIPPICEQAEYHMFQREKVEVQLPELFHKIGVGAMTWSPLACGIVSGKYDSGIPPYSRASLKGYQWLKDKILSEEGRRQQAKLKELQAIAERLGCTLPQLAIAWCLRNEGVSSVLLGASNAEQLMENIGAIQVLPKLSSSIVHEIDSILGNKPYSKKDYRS
Alpha-2C adrenergic receptor (Homo sapiens), sequence (P18825 whole entry, looked up): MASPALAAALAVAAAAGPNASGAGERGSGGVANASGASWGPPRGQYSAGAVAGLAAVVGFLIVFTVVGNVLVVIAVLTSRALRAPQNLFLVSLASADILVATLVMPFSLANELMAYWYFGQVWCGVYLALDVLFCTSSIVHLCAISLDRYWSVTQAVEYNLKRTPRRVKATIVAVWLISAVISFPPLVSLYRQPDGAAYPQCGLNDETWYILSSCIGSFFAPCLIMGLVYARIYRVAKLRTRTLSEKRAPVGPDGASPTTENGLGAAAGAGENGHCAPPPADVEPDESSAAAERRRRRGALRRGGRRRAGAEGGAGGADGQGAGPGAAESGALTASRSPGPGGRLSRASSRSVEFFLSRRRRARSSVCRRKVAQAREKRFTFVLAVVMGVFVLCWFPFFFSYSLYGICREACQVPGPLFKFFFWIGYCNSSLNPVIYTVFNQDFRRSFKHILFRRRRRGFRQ

SMILES | cell count [1] | inhibition [1] | inhibition of aggregation [2] | nuclei count [2] | inhibition [3] | nuclei count [3] | z-score [4, 13] | z-score [4, 14] | z-score [4, 15] | inhibition [5] | fluorescence slope [6] | NADPH fluorescence slope [7] | slope [8] | outcome [9] | inhibition [10] | inhibition [11] | inhibition [12]
CCOC(=O)/C(C#N)=C1\Nc2ccccc2N=C1N(CC(C)C)CC(C)C | 586 | -7.3% (inactive) | -2.5% (inactive) | 105% | -92.9% (inactive) | 148% | -0.677 | -0.872 | -0.406 | 3.56% (inactive) | -0.524 (inactive) | -3.1e-05 (inactive) | 0.00419 (inactive) | inactive | 1.92% (inactive) | -5.84% (inactive) | -1.84% (inactive)
CN1[C@@H](CC(=O)c2ccccc2)CCC[C@H]1C[C@H](O)c1ccccc1 | 617 | -3.2% (inactive) | -2.2% (inactive) | 96.2% | -81.3% (inactive) | 120% | -0.242 | -0.85 | 0.339 | 21.2% (inactive) | -0.436 (inactive) | -0.000135 (inactive) | 0.00528 (inactive) | inactive | 1.79% (inactive) and -5.55% (inactive) | 8% (inactive) | 31.3% (inactive)
O=C(O)Cc1cc(I)c(Oc2ccc(O)c(I)c2)c(I)c1 | 625 | 3.9% (inactive) | 12.4% (inactive) | 103% | -92% (inactive) | 123% | 0.485 | -0.133 | 0.686 | 8% (inactive) | -0.541 (inactive) | -4.1e-05 (inactive) | 0.00612 (inactive) | inactive | 22% (inactive) | -15.1% (inactive) | -273% (inactive)
CC(Cc1ccc(O)c(O)c1)C(C)Cc1ccc(O)c(O)c1 (stereo not given) | 641 | 12.1% (inactive) | -17.2% (inactive) | 100% | -62.1% (inactive) | 127% | 0.848 | 0.39 | -0.226 | 16.8% (inactive) | -0.504 (inactive) | -8.3e-05 (inactive) | 0.00569 (inactive) | inactive | -9.23% (inactive) | 3.4% (inactive) | -2.88% (inactive)
COc1ccc(Nc2nc(Nc3ccc(OC)cc3)nc(-n3[nH]c(=O)c(C)c3C)n2)cc1 | 656 | -10.8% (inactive) | 0.5% (inactive) | 124% | -17.7% (inactive) | 122% | -0.0693 | 1.31 | 0.0692 | 13.9% (inactive) | -0.474 (inactive) | -5.6e-05 (inactive) | 0.00543 (inactive) | inactive | 2.29% (inactive) | 22.1% (inactive) | 8.22% (inactive)
C[C@H]1C[C@@H]2[C@H]([C@@H](O)C[C@@]3(C)[C@H]2CC[C@]3(O)C(=O)CO)[C@@]2(C)C=CC(=O)C=C12 | 665 | -3.7% (inactive) | 10.3% (inactive) | 101% | -77.5% (inactive) | 120% | 1.04 | 0.95 | 0.348 | 7.39% (inactive) | -0.512 (inactive) | -7.2e-05 (inactive) | 0.00539 (inactive) | inactive | 7.13% (inactive) | 11.3% (inactive) | 36.5% (inactive)
O=C(O)CCc1cc(I)c(Oc2ccc(O)c(I)c2)c(I)c1 | 623 | -9.5% (inactive) | -4.4% (inactive) | 107% | -120% (inactive) | 127% | 1.17 | -0.143 | 0.645 | 9.37% (inactive) | -0.522 (inactive) | -5.4e-05 (inactive) | 0.00395 (inactive) | inactive | 3.29% (inactive) | 21.3% (inactive) | 34.6% (inactive)
OCCN1CCN(CCCN2c3ccccc3Sc3ccc(Cl)cc32)CC1 | 705 | -3% (inactive) | -20.6% (inactive) | 109% | -112% (inactive) | 130% | -0.393 | 0.625 | 2.66 | 3.45% (inactive) | -0.46 (inactive) | -5.7e-05 (inactive) | 0.0036 (inactive) | inactive | 3.48% (inactive) and 164% (active) | 17.3% (inactive) | 40.7% (inactive)
NS(=O)(=O)c1cc2c(cc1Cl)NC(C1C[C@H]3C=C[C@@H]1C3)NS2(=O)=O (stereo not given in full) | 536 | -8.9% (inactive) | -11.7% (inactive) | 102% | 6.1% (inactive) | 120% | 0.229 | 0.164 | 0.0197 | -6.41% (inactive) | -0.525 (inactive) | -1.3e-05 (inactive) | 0.00377 (inactive) | inactive | 20.5% (inactive) | -6.01% (inactive) | -8.05% (inactive)
C[C@]12CCC(=O)C=C1CC[C@@H]1[C@@H]2[C@@H](O)C[C@@]2(C)[C@H]1CC[C@]2(O)C(=O)CO | 526 | 1.3% (inactive) | -3.8% (inactive) | 63.5% | -35.4% (inactive) | 94.1% | -3.38 | -0.793 | -0.0815 | 5.42% (inactive) | -0.459 (inactive) | -3.2e-05 (inactive) | 0.00455 (inactive) | inactive | 2.91% (inactive) and -18.2% (inactive) | 4.18% (inactive) | 38.7% (inactive)
O/N=C/c1ccc(OCC(O)COc2ccc(/C=N/O)cc2)cc1 | 678 | 3.9% (inactive) | 8.1% (inactive) | 104% | -37.7% (inactive) | 114% | 0.736 | -0.218 | -0.78 | -8.59% (inactive) | -0.33 (inactive) | -1e-05 (inactive) | 0.00891 (inactive) | inactive | 13.7% (inactive) | -3.4% (inactive) | -9.91% (inactive)
CO[C@@]1(NC(=O)CSCC#N)C(=O)N2C(C(=O)O)=C(CSc3nnnn3C)CS[C@@H]21 | 632 | -3.9% (inactive) | 3.8% (inactive) | 103% | -96.3% (inactive) | 143% | 0.71 | -0.314 | -0.547 | 19.2% (inactive) | -0.497 (inactive) | -7e-05 (inactive) | 0.00536 (inactive) | inactive | 5.45% (inactive) and -4.17% (inactive) | 7.82% (inactive) | 28.6% (inactive)
CC(C)CCNC(=O)[C@H](CC(C)C)NC(=O)[C@H]1O[C@@H]1C(=O)O | 625 | -6.9% (inactive) | 11.7% (inactive) | 98.3% | -39.7% (inactive) | 134% | 0.0708 | 0.541 | 0.76 | 9.37% (inactive) | -0.496 (inactive) | -1.1e-05 (inactive) | 0.00458 (inactive) | inactive | 10.6% (inactive) | 10.1% (inactive) | 34.8% (inactive)
Cc1ccccc1C(OCCN(C)C)c1ccccc1 (stereo not given) | 644 | -4.5% (inactive) | -3% (inactive) | 89% | -41.9% (inactive) | 103% | -0.367 | -1.7 | 0.158 | -0.828% (inactive) | -0.48 (inactive) | -2.2e-05 (inactive) | 0.00302 (inactive) | inactive | 24.9% (inactive) and 29.3% (inactive) | 22.3% (inactive) | 42.3% (inactive)
NS(=O)(=O)c1cc2c(cc1C(F)(F)F)NC(Cc1ccccc1)NS2(=O)=O (stereo not given) | 519 | -2.8% (inactive) | 18.4% (inactive) | 75.3% | -18.5% (inactive) | 105% | -0.539 | -0.574 | 0.0203 | -0.493% (inactive) | -0.528 (inactive) | 7.9e-07 (inactive) | 0.00523 (inactive) | inactive | -16.5% (inactive) | 9.6% (inactive) | 2% (inactive)
Cc1ccc(N(CC(O)CN2CCCC2)S(=O)(=O)c2ccc(C)cc2)cc1 (stereo not given) | 415 | -5.4% (inactive) | 8.3% (inactive) | 97.4% | -210% (inactive) | 148% | 1.32 | -1.19 | -0.796 | 13.2% (inactive) | -0.388 (inactive) | -5e-05 (inactive) | 0.00478 (inactive) | inactive | 7.07% (inactive) | -14.3% (inactive) | -1.97% (inactive)
COC(=O)c1cc(Br)c(=O)n(Cc2cccnc2)c1 | 578 | 3% (inactive) | -10.7% (inactive) | 108% | -15.9% (inactive) | 109% | -0.222 | 1.1 | -1.83 | -3.5% (inactive) | -0.545 (inactive) | -2.2e-05 (inactive) | 0.00588 (inactive) | inactive | -26.1% (inactive) | 9.75% (inactive) | 17.7% (inactive)
Brc1c(NC2=NCCN2)ccc2nccnc12 | 621 | -4.8% (inactive) | -11.3% (inactive) | 104% | -58.7% (inactive) | 120% | -0.535 | 0.61 | 1.33 | 34.5% (inactive) | -0.534 (inactive) | 1.1e-06 (inactive) | 0.0151 (active) | inactive | 5.25% (inactive) and -5.37% (inactive) | 14% (inactive) | 28.8% (inactive)
N#CC(C(=O)Nc1ccc(Cl)c(Cl)c1)=C1Nc2ccccc2N1 | 445 | -0.2% (inactive) | 13.2% (inactive) | 98.9% | -124% (inactive) | 136% | 0.726 | 1.14 | 0.693 | -1.75% (inactive) | -0.351 (inactive) | -8.3e-07 (inactive) | 0.00591 (inactive) | inactive | -6.51% (inactive) | 12.6% (inactive) | 15.9% (inactive)
Nc1ncnc2c1ncn2[C@@H]1O[C@H](CO)[C@@H](O)[C@H]1O | 562 | -1.7% (inactive) | -15.3% (inactive) | 101% | -40.5% (inactive) | 128% | 0.315 | -0.14 | 0.779 | -12.3% (inactive) | -0.453 (inactive) | -3.6e-05 (inactive) | 0.00542 (inactive) | inactive | -7.15% (inactive) | 11.2% (inactive) | 25.6% (inactive)
